Laboratory results as given in PubChem BioAssay.

Experiment: small molecules captured by biotinylated probe aFSTL3 – biochemical, small-molecule microarray, fluorescence 635/667, stem cell growth factor project, primary screen (AID 1064);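 also: measures binding of the biotinylated anti-FSTL3 antibody to printed compounds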
Details: higher = more signal
C=CC(=C)[C@H]1Oc2ccccc2S(=O)(=O)N2CCC[C@@H]12 showed a composite z-score of 0.289.
With C=C[C@@H](COC(=O)OC(C)(C)C)N(Cc1ccc(OC)cc1)S(=O)(=O)c1ccc(Br)cc1 the composite z-score was -0.492.
For COCC(=C=CC[C@@H](O)c1cccc(OCCO)c1)C[C@@H](O)c1ccccn1, the composite z-score was -0.19.
Work on O=C(CS)NCCCCCCNC(=O)[C@@H]1C[C@@H]2C(=O)NCC(=O)N2[C@@H]1c1cccc(OCCO)c1 yielded a composite z-score of 0.35.
C=C(CC1([C@@H](NP(=O)(c2ccccc2)c2ccccc2)[C@H]2C[C@@H]2CCCC)CC1)c1ccccc1 gave a composite z-score of 0.591.
Compound COC(=O)[C@@]1(Cc2ccc(F)cc2)[C@H]2c3cc(C(=O)N(C)C)n(Cc4cc(F)c(F)c(F)c4)c3C[C@H]2CN1C(=O)c1ccccc1 has a composite z-score of 0.293.
Compound CN(C)CCCC[C@@H]1NC(=O)[C@H]2C[C@@H](C(=O)NCCCCCCN)[C@@H](c3ccc(O)cc3)N2C1=O has a composite z-score of 1.89.
With CN(C)CCCCCCNC(=O)[C@H]1C[C@H]2C(=O)N[C@@H](CCCCN)C(=O)N2[C@H]1c1cccc(OCCO)c1 the composite z-score was 3.62.
CC(C)=CCCC(C)=CC(O)C1C=CC2C(=O)N(C)C(=O)C2N1Nc1ccccc1 (stereo not given) showed a composite z-score of 0.0019.
CCS[C@H]1[C@@H](C(=O)O)[C@H](c2ccc(C)cc2)N(S(=O)(=O)c2ccc(C)cc2)[C@@H]1CC showed a composite z-score of -0.21.
With CCC(CC)C(O)C1C=CC2C(=O)NC(=O)C2N1Nc1ccc(Cl)cc1Cl (stereo not given) the composite z-score was 0.494.
With COC(=O)[C@@]1(Cc2ccc(F)cc2)[C@H]2c3cc(C(=O)N(C)C)n(Cc4ccccc4)c3C[C@H]2CN1C(=O)c1ccccc1 the composite z-score was -0.0364.
C=CCNC(=O)[C@H]1[C@@H]2C(=O)O[C@@H](c3ccccc3)[C@@H](c3ccccc3)N2[C@@H](c2ccccc2OCCO)[C@]12C(=O)Nc1ccc(C#CCCO)cc12 showed a composite z-score of 0.103.
COCCCNC(=O)[C@]1(CCC(=O)OC(C)(C)C)N=C(c2ccc(OCCCO)cc2)O[C@@H]1c1ccccc1CN=[N+]=[N-] showed a composite z-score of 0.175.
Work on O=C1OCCC/C=C\[C@H]2OC34C=CCN(Cc5ccccc5)C(=O)[C@H]3N(CCCO)C(=O)[C@@H]4C12 (stereo not given in full) yielded a composite z-score of 0.985.
CN1C(=O)C2C=CC(C(O)C3CC=CCC3)N(N(c3ccccc3)c3ccccc3)C2C1=O (stereo not given) showed a composite z-score of 0.677.
With C=CCC(OC(C)=O)[C@@H]1[C@@H](N(Cc2ccc(-c3cccc(C(F)(F)F)c3)o2)C(=O)c2ccc(C)cc2)c2cc(OCCCO)ccc2N1C(=O)Cc1ccc2ccccc2c1 (stereo not given in full) the composite z-score was 0.0498.
CO[C@H]1O[C@H](CO)[C@@H](OC(=O)Nc2ccccc2)[C@H](OC(=O)Nc2ccccc2)[C@@H]1OC(=O)Nc1ccccc1 showed a composite z-score of -0.29.
In the case of O=C(OCc1ccccc1)C1=CCC2c3[nH]c4ccccc4c3C(=O)C1N2S(=O)(=O)c1ccccc1[N+](=O)[O-] (stereo not given), the composite z-score is reported as -0.154.
With C=C(CCCC)/C(=C/C[C@@H](OC(C)=O)c1ccc(OCCO)cc1)c1cnc2ccccc2c1 the composite z-score was 0.0374.
Work on COc1ccc([Si](C)(C)[C@@H]2[C@@H](CC(=O)N3CCC[C@H]3CO)O[C@]3(C(=O)N(c4ccccc4)c4ccccc43)[C@H]2C)cc1 yielded a composite z-score of -0.527.
With CC(C)NC(=O)[C@@]1(C)c2ccccc2C(=O)N(Cc2cc(C(F)(F)F)cc(C(F)(F)F)c2)[C@H]1c1ccc(CO)cc1 the composite z-score was 0.43.
CNS(=O)(=O)c1ccc(C)cc1 gave a composite z-score of -0.366.
Compound O=C(c1ccccc1)N1Cc2ccccc2C[C@@]2(COC(c3ccc(OCCCO)cc3)=N2)C1=O has a composite z-score of -0.0932.
In the case of COc1ccc(CCNC(=O)[C@@]2(Sc3ccc(C)cc3)CC(=O)N(C3Cc4ccccc4C3)[C@@H]2c2ccc(CO)cc2I)cc1, the composite z-score is reported as 0.538.
COc1cc2c(cc1OC)CN(C(=O)[C@@H]1[C@H]3C(=O)O[C@H](c4ccccc4)[C@H](c4ccccc4)N3[C@H](c3ccc(O)cc3)[C@@]13C(=O)Nc1ccccc13)CC2 showed a composite z-score of 0.113.
For COc1ccc([Si](C)(C)[C@@H]2[C@@H](CCO)O[C@]3(C(=O)N(Cc4ccc(N(C=O)c5ccccc5)cc4)c4ccccc43)[C@H]2C)cc1, the composite z-score was 0.235.
In the case of COc1cc(COC(C)=O)ccc1OC(C)=O, the composite z-score is reported as 0.299.
COc1ccccc1CN1C(=O)c2ccccc2[C@@H](C(=O)NC2CC2)[C@@H]1c1ccc(CO)cc1 showed a composite z-score of 0.11.
CCCC[C@@H]1C[C@H]1[C@@H](NC(=O)c1ccco1)c1ccccc1C(F)(F)F gave a composite z-score of 2.82.
O=C1C2C=CC(C(O)c3cc(C(F)(F)F)cc(C(F)(F)F)c3)N(n3cnnc3)C2C(=O)N1Cc1ccccc1 (stereo not given) gave a composite z-score of -0.153.
For CN(C)CCCCCCNC(=O)[C@H]1C[C@H]2C(=O)N3CCC[C@H]3C(=O)N2[C@H]1c1ccc(O)cc1, the composite z-score was -0.0698.
Compound O=C1O[C@H](c2ccccc2)[C@H](c2ccccc2)N2[C@H]1[C@@H](C(=O)N1CCCCCCC1)[C@]1(C(=O)Nc3ccc(C#CCCO)cc31)[C@H]2c1ccccc1OCCO has a composite z-score of 3.95.
For C#C[C@H](O[Si](C#Cc1ccc(Oc2ccccc2)cc1)(C(C)C)C(C)C)c1ccccc1, the composite z-score was -0.247.
For COC(=O)[C@@]1(Cc2ccc(F)cc2)[C@H]2c3cc(C(=O)N(C)C)n(Cc4ccc(Cl)c(C(F)(F)F)c4)c3C[C@H]2CN1C(=O)c1ccccc1, the composite z-score was 1.15.
